Where “and” joins values, the source holds several entries; their conditions need not be identical. Identical values can stand only once. Records with an inconclusive call do not appear. More than one record can exist for a structure, and the calls need not agree. Calls of active or inactive are those of the source. Rule for the calls, unless noted: active = hit-call score of the fitted dose curve at least 0.9, where 1 is the maximum; inconclusive = response in the unintended direction; inactive = score below 0.9.
Columns and labels:
[1] = read-out: Thyroid Hormone Responsive (THRSP), THRSP (gene 7069); test: LTEA_HepaRG_THRSP: Life Technologies and Expression Analysis (LTEA) Assay for Thyroid Hormone Responsive (THRSP) using HepaRG (AID 2283536; active = hit-call score of the fitted dose curve at least 0.9, where 1 is the maximum; inactive = score below 0.9); conditions: mRNA level, 48 h; actives raise or lower the signal
Procedure, shortened: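 THRSP transcript quantified by Fluidigm qRT-PCR against three housekeeping genes after 48 h chemical exposure of HepaRG cells in serum-free induction medium; eight-point half-log series, top 100 uM, 0.5% DMSO vehicle, duplicate wells.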

[2] = read-out: Cellular tumor antigen p53 (Homo sapiens) (UniProt P04637); test: LTEA_HepaRG_TP53: Life Technologies and Expression Analysis (LTEA) Assay for Tumor Protein P53 (TP53) using HepaRG (AID 2283537; active = hit-call score of the fitted dose curve at least 0.9, where 1 is the maximum; inactive = score below 0.9); conditions: mRNA level, 48 h; actives raise or lower the signal
Procedure, shortened: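 Read-out is TP53 transcript level by microfluidic qRT-PCR, normalised to three housekeeping genes and fitted bidirectionally against DMSO. Human HepaRG cells received compounds for 48 h, highest concentration 100 uM.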

[3] = read-out: UDP glucuronosyltransferase (UGT1A1), UGT1A1 (gene 54658); test: LTEA_HepaRG_UGT1A1: Life Technologies and Expression Analysis (LTEA) Assay for UDP glucuronosyltransferase (UGT1A1) using HepaRG (AID 2283538; active = hit-call score of the fitted dose curve at least 0.9, where 1 is the maximum; inactive = score below 0.9); conditions: mRNA level, 48 h; actives raise or lower the signal
Procedure, shortened: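 Cells are plated, cultured 48 h, switched to serum-free induction medium, then dosed 48 h at eight concentrations (max 100 uM, 0.5% DMSO). RNA is isolated and UGT1A1 expression measured by qRT-PCR; changes versus DMSO are fitted in both directions.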

[4] = read-out: UDP glucuronosyltransferase (UGT1A6), UGT1A6 (gene 54578); test: LTEA_HepaRG_UGT1A6: Life Technologies and Expression Analysis (LTEA) Assay for UDP glucuronosyltransferase (UGT1A6) using HepaRG (AID 2283539; active = hit-call score of the fitted dose curve at least 0.9, where 1 is the maximum; inactive = score below 0.9); conditions: mRNA level, 48 h; actives raise or lower the signal
Procedure, shortened: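 qRT-PCR readout of UGT1A6 mRNA (normalized to ACTB/GAPDH/POLR2A) in differentiated HepaRG cells after 48 h chemical exposure; 8 concentrations, top 100 uM, half-log steps, 0.5% DMSO. Bidirectional curve fit relative to DMSO baseline.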

[5] = read-out: X-box binding protein 1 (XBP1), XBP1 (gene 7494); test: LTEA_HepaRG_XBP1: Life Technologies and Expression Analysis (LTEA) Assay for X-box binding protein 1 (XBP1) using HepaRG (AID 2283540; active = hit-call score of the fitted dose curve at least 0.9, where 1 is the maximum; inactive = score below 0.9); conditions: mRNA level, 48 h; actives raise or lower the signal
Procedure, shortened: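 HepaRG, 48 h exposure, 8-pt half-log CRC top 100 uM, 0.5% DMSO vehicle, duplicates. Readout: TaqMan qRT-PCR of XBP1 mRNA, housekeeping-normalised (ACTB/GAPDH/POLR2A); bidirectional fit vs DMSO baseline.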

[6] = LTEA_HepaRG_LDH_cytotoxicity: Cytotoxicity Assessment in the Life Technologies and Expression Analysis (LTEA) Assay (AID 2283563);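 for AC50: LDH activity released into spent culture medium as a marker of cell death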
Procedure, shortened: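 HepaRG (human liver line), 48 h exposure, 8-pt half-log series from 100 uM, 0.5% DMSO vehicle, duplicates. Read-out: LDH in spent medium. Positive-direction fit vs DMSO baseline.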

[7] = ATG_XTT_Cytotoxicity: Cytotoxicity Assessment in the Attagene TRANS-FACTORIAL HepG2 Assay (AID 2283584);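 for AC50: cells exposed to compound for 24 h before reading; active means loss of viability signal versus DMSO baseline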
Procedure, shortened: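 XTT readout of cell number in transfected HepG2 cells, 24 h post-dosing; DMSO serves as negative control and baseline, with activity taken as loss of viability signal.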

[8] = TOX21_p53_BLA_p2_viability: Viability Assessment in the Tox21 HCT-116 p53 Agonism Beta-lactamase Assay, Phase 2 (AID 2283591);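 note: actives lower the ATP signal meaning cytotoxicity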
Procedure, shortened: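 Cytotoxicity readout: CellTiter-Glo ATP luminescence, 30 min at room temperature, after the beta-lactamase read. Cells were HCT116 exposed 16 h at 37C to compounds pin-transferred at 217-fold dilution from DMSO stocks.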

[9] = molecular target: Cellular tumor antigen p53 (Homo sapiens) (UniProt P04637); test: TOX21_p53_BLA_p2_ratio: Tox21 HCT-116 p53 Agonism Beta-lactamase Assay, Ratio, Phase 2 (AID 2283592)
Procedure, shortened: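 Readout: blue/green (460/530 nm) FRET emission ratio after 2 h CCF4-AM loading at room temperature, excitation 405 nm. HCT116 p53 bla cells, 16 h compound exposure at 37C, 5% CO2; agonist direction fitted against DMSO baseline.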

[10] = TOX21_p53_BLA_p3_viability: Viability Assessment in the Tox21 HCT-116 p53 Agonism Beta-lactamase Assay, Phase 3 (AID 2283593);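 note: cells exposed to compound for 16 h before reading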
Procedure, shortened: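 Cellular ATP was quantified by CellTiter-Glo luminescence, read after 30 min at room temperature. Beforehand, HCT116 cells (4000/well) received compound 5 h post-seeding, 217-fold diluted from DMSO, then incubated 16 h at 37C.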

Measured: AC50

Sequence of Cellular tumor antigen p53 (Homo sapiens) (P04637 whole entry, looked up): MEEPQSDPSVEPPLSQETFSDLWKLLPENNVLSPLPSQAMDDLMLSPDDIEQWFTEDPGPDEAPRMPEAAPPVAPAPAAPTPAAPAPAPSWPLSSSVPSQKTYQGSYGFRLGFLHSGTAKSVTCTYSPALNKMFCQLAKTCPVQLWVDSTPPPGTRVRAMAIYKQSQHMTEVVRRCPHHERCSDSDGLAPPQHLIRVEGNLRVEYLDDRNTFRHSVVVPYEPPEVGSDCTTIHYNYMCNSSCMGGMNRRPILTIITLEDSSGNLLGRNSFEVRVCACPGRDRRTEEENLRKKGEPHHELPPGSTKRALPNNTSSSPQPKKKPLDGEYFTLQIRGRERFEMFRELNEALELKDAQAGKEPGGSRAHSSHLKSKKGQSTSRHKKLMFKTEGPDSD

CCCCCCCCCC[N+](C)(C)CCCCCCCCCC
active: [1] 24.5 µM | [4] 50 µM | [6] 36.6 µM | [7] 18.5 µM | [8] 36.4 µM and 33.1 µM | [9] 65.1 µM and 39.6 µM | [10] 64 µM and 27.4 µM
inactive: [2] | [3] | [5]

Cc1ccccc1[N+](=O)[O-]
inactive: all assays above

Cc1cc(O)ccc1Cl
inactive: all assays above

CCOP(=S)(OCC)SCSC(C)(C)C
not listed: [10]
inactive: all other assays above

Oc1ccc(C(c2ccc(O)cc2)(C(F)(F)F)C(F)(F)F)cc1
inactive: [1] | [7] | [8] | [9] | [10]
active: [2] 94.5 µM | [3] 87.5 µM | [4] 74.5 µM | [5] 77.7 µM | [6] 77 µM | [7] 60.9 µM and 100 µM | [8] 65.1 µM | [9] 63 µM | [10] 82.1 µM

O=S(=O)(O)C(F)(F)C(F)(F)C(F)(F)C(F)(F)F
inactive: all assays above

ClC(Cl)=C(c1ccc(Cl)cc1)c1ccc(Cl)cc1
active: [1] 77.6 µM | [3] 13.1 µM | [8] 55.6 µM | [9] 87.7 µM | [10] 58.4 µM
inactive: [2] | [4] | [5] | [6] | [7] | [8] | [9] | [10]

CCC(C)(c1ccc(O)cc1)c1ccc(O)cc1
active: [1] 87.3 µM | [9] 87.1 µM and 71 µM
inactive: all other assays above

CC(C)(c1ccccc1)c1ccc(O)cc1
active: [1] 78.2 µM | [6] 76.7 µM | [8] 80.1 µM | [9] 74 µM
inactive: [2] | [3] | [4] | [5] | [7] | [8] | [9] | [10]

Cc1ccccc1O
not listed: [10]
inactive: all other assays above

CCC(=O)O[C@H]1CC[C@H]2[C@@H]3CCC4=CC(=O)CC[C@]4(C)[C@H]3CC[C@]12C
active: [3] 5.32 µM | [8] 70.4 µM | [9] 87.7 µM | [10] 82 µM
inactive: [1] | [2] | [4] | [5] | [6] | [7] | [8] | [9] | [10]

Nn1cnnc1
inactive: all assays above

Clc1ccc(Cl)cc1
inactive: all assays above

ClC1=C(Cl)[C@]2(Cl)[C@@H]3[C@@H]4C[C@@H]([C@H]5O[C@@H]45)[C@@H]3[C@@]1(Cl)C2(Cl)Cl
active: [1] 50 µM | [3] 1.65 µM | [5] 0.0249 µM
not listed: [10]
inactive: all other assays above

CO/C=C(/C(=O)OC)c1ccccc1COc1cccc(C(F)(F)F)n1
active: [1] 7.31 µM | [2] 10.1 µM | [3] 20.5 µM | [4] 22.2 µM | [6] 21.2 µM | [9] 2.77 µM
inactive: [5] | [7] | [8] | [10]

ClC1=C(Cl)[C@]2(Cl)[C@@H]3[C@@H](Cl)[C@H]4O[C@H]4[C@@H]3C1(Cl)C2(Cl)Cl
active: [3] 2.1 µM | [8] 76.7 µM
inactive: all other assays above

CCOCCOC(C)=O
inactive: all assays above

O=C(NC(=O)c1c(F)cccc1F)Nc1cc(Cl)c(OC(F)(F)C(F)F)c(Cl)c1
active: [1] 9.92 µM
inactive: all other assays above

Clc1ccc(C(Cl)(Cl)Cl)cc1
inactive: all assays above

c1cc2ccc3cccc4ccc(c1)c2c34
active: [3] 10.7 µM
inactive: all other assays above

CC(c1ccc(O)cc1)(c1ccc(O)cc1)c1ccc(O)cc1
inactive: [5] | [7] | [10]
active: [1] 23.9 µM | [2] 93.9 µM | [3] 68.9 µM | [4] 75.2 µM | [6] 76.5 µM | [8] 33.4 µM | [9] 62.8 µM

Clc1ccc(C(c2ccccc2Cl)C(Cl)(Cl)Cl)cc1 (stereo unspecified)
active: [1] 55.8 µM | [3] 0.818 µM | [6] 77.5 µM | [8] 32.5 µM and 55.2 µM | [9] 47.2 µM and 74.1 µM | [10] 26.1 µM and 68.2 µM
inactive: [2] | [4] | [5] | [7]

CCCN(CCC)N=O
inactive: all assays above

C1CC2OC2CC1C1CO1 (stereo unspecified)
not listed: [10]
inactive: all other assays above

C[C@]12CCC(=O)C=C1CC[C@@H]1[C@@H]2CC[C@@]2(C)[C@H]1CC[C@]2(C)O
inactive: [2] | [5] | [7] | [8] | [9] | [10]
active: [1] 0.81 µM | [3] 10.9 µM | [4] 45.8 µM | [6] 74 µM | [9] 50.3 µM

O=C(O)C(F)(F)C(F)(F)C(F)(F)C(F)(F)C(F)(F)C(F)(F)C(F)(F)C(F)(F)F
active: [1] 58.6 µM | [2] 60.4 µM | [3] 85.4 µM | [4] 82.9 µM | [6] 78.6 µM | [8] 85.3 µM | [10] 56.9 µM
inactive: [5] | [7] | [9]

CCCCCCCCCc1ccc(O)cc1
active: [3] 32.5 µM | [7] 151 µM
inactive: [1] | [2] | [4] | [5] | [6] | [7] | [8] | [9] | [10]

CC(C)(O)C(=O)Nc1ccc([N+](=O)[O-])c(C(F)(F)F)c1
inactive: [1] | [3] | [4] | [6] | [7] | [8] | [9] | [10]
active: [2] 0.0309 µM | [5] 0.0212 µM | [9] 69.3 µM

Oc1c(Cl)c(Cl)c(Cl)c(Cl)c1Cl
inactive: [7] | [8] | [10]
active: [1] 3.94 µM | [2] 6.71 µM | [3] 3.76 µM | [4] 6.77 µM | [5] 6.22 µM | [6] 6.81 µM | [9] 8.58 µM and 1.98 µM
